Results: paper PMC4151992

Target: Eukaryotic translation initiation factor 3 subunit I (UniProt P40217)
Experiment: cross-link between two proteins; cross-linking mass spectrometry

Eukaryotic translation initiation factor 3 subunit A, P38249, sequence (P38249 whole entry): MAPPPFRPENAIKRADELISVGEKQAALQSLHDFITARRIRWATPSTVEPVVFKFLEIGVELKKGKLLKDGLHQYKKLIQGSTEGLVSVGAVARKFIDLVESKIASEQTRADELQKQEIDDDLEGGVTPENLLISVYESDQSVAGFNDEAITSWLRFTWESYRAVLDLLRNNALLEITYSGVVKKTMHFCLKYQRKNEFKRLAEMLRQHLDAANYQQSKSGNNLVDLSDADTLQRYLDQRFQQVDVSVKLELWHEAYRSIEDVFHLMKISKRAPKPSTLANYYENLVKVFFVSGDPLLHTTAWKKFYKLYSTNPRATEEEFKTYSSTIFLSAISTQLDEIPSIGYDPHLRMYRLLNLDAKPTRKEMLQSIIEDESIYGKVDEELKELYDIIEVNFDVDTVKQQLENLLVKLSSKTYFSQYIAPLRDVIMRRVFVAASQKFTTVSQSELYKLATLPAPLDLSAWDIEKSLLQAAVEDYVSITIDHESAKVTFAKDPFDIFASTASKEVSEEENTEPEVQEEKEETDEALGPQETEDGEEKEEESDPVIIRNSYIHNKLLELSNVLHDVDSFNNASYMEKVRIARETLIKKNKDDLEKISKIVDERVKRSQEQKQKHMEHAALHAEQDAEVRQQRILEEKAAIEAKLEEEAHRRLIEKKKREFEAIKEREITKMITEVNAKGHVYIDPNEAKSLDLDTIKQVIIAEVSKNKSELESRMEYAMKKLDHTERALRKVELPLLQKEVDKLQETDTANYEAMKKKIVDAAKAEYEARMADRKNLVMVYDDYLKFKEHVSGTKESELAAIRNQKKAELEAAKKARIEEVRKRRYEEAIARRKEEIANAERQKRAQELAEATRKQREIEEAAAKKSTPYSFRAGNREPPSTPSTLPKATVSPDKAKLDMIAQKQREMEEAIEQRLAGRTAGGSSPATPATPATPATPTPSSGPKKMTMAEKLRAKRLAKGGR
Eukaryotic translation initiation factor 3 subunit I, sequence (P40217 whole entry): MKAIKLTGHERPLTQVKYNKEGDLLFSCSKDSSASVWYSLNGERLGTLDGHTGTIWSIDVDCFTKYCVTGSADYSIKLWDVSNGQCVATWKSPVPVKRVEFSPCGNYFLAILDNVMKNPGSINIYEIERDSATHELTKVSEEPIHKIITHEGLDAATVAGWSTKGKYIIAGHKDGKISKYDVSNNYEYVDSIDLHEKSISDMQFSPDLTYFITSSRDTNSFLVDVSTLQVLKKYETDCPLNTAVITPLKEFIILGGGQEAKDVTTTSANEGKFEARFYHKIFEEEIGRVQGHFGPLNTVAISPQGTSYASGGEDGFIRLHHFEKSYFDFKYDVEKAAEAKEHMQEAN

Substance: Eukaryotic translation initiation factor 3 subunit A, P38249
- listed as a hit: yes
